Holding throughout (details): concentration: 1 μM, replicates: in singlicate; n = 1
Assay [1] relates to AAK1.
In assay [2] the test system is ABL1-nonphosphorylated.
In assay [3] the test system is ABL1-phosphorylated.
In assay [4] the test system is ABL2.
In assay [5] the test system is ACVR1B.
The subject of assay [6] is ACVR1.
The test system of assay [7] is ACVR2A.
Assay [8] has as its system ACVR2B.
The test system of assay [9] is ACVRL1.
Assay [10] has as its system T1, ADCK3.
T1 construct: gene CABC1

Assay [11] has as its system ADCK4.
In assay [12] the test system is AKT1.
Assay [13] concerns AKT2.
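Note: KINOMEscan kinase panel screen.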

`CC(C)(C)c1ccc(-n2cnc3c(N)ncnc32)cc1` [SKF-97263]: the “%Inh” value in [1] was determined as 1%; in [2] it was 0%; in [3] it was 0%; in assay [4] it was 7%; in assay [5], 0%; in assay [6], 10%. For the same compound, the “%Inh” value was 7% in assay [7]; 0% in [8]; 0% in [9]; 23% in [10]; 0% in assay [11]; 0% in [12]. Further, the “%Inh” value in [13] amounted to 12%.

On to `Cc1ccc(C)c(NC(=O)NCCNc2ccnc(Nc3ccc(F)cc3)n2)c1` [GSK1379878], for which the “%Inh” value in [1] is listed as 63%; in assay [2] it was 0%; in assay [3] it was 0%; in assay [4], 0%; in [5], 0%; in [6], 0%. In addition, the “%Inh” value in assay [7] is listed as 0%; in assay [8] it was 0%; in assay [9], 0%; in [10] it was 0%; in assay [11], 10%; in [12] it was 0%. For the same compound, in [13], the “%Inh” value came to 0%.

On to `FC(F)(F)c1ccc(-c2nn3ncccc3c2-c2ccnc(Nc3cccc(C(F)(F)F)c3)n2)cc1` [GW828205], for which the “%Inh” value stood at 1% in [1]; 47% in assay [2]; 30% in [3]; 16% in assay [4]; 24% in assay [5]; 0% in assay [6]. For the same compound, the “%Inh” value in assay [7] was 6%; in assay [8], 19%; in assay [9], 10%; in [10], 23%; in [11], 0%; in assay [12], 0%. The “%Inh” value in assay [13] was found to be 0%.

Consider `Clc1ccc(-c2cc(-c3c[nH]nc3-c3ccccn3)ccn2)cc1` [GW681251], for which the “%Inh” value came to 2% in [1]; 0% in [2]; 0% in assay [3]; 15% in assay [4]; 44% in assay [5]; 12% in [6]. Moreover, the “%Inh” value in assay [7] was 33%; in assay [8], 52%; in assay [9], 0%; in assay [10] it was 13%; in assay [11], 4%; in assay [12] it was 27%. Moreover, the “%Inh” value in [13] is given as 0%.

Consider `FC(F)(F)c1cc(Nc2nccc(-c3c(-c4ccc(Cl)cc4)nn4ncccc34)n2)ccc1Cl` [GW829351], for which the “%Inh” value in assay [1] was determined as 4%; in assay [2], 42%; in assay [3] it was 0%; in [4], 0%; in [5], 0%; in assay [6], 0%. The “%Inh” value came to 0% in assay [7]; 12% in [8]; 0% in [9]; 0% in assay [10]; 27% in assay [11]; 0% in assay [12]. Also, the “%Inh” value in [13] was determined as 0%.

On to `Fc1ccc(-c2ncn(CCCNCc3ccccc3)c2-c2ccncc2)cc1`, for which the “%Inh” value in assay [1] is listed as 16%; in assay [2], 25%; in assay [3], 15%; in assay [4], 12%; in [5] it was 10%; in [6], 2%. In addition, the “%Inh” value in assay [7] is given as 0%; in assay [8] it was 0%; in [9] it was 17%; in assay [10], 0%; in assay [11] it was 0%; in assay [12], 19%. Besides, the “%Inh” value in assay [13] is 12%.

For `Fc1cccc(COc2ccc(Nc3ncnc4nn5ccccc5c34)cc2Cl)c1` [GW689066], the “%Inh” value in [1] amounted to 0%; in assay [2], 0%; in [3], 0%; in [4], 1%; in [5], 0%; in assay [6], 0%. Moreover, the “%Inh” value is on record as 0% in assay [7]; 0% in assay [8]; 0% in assay [9]; 5% in assay [10]; 42% in assay [11]; 0% in assay [12]. For the same compound, the “%Inh” value in [13] stood at 3%.

`O=C(CCO)NCCn1ccc2ncnc(Nc3ccc(Oc4cccc(C(F)(F)F)c4)c(Cl)c3)c21`: the “%Inh” value is reported as 0% in [1]; 24% in assay [2]; 12% in [3]; 0% in [4]; 0% in assay [5]; 0% in assay [6]. Further, the “%Inh” value in [7] amounted to 0%; in assay [8], 0%; in assay [9], 0%; in assay [10], 3%; in [11], 0%; in assay [12] it was 0%. Further, the “%Inh” value in [13] turned out to be 0%.

For the compound `CN1c2ccc(-c3ccc(C(=O)NCCO)cc3)cc2-c2[nH]ncc2S1(=O)=O`, the “%Inh” value was 54% in assay [1]; 33% in assay [2]; 15% in assay [3]; 7% in assay [4]; 0% in assay [5]; 22% in assay [6]. Besides, the “%Inh” value in assay [7] is 0%; in assay [8], 2%; in assay [9] it was 0%; in assay [10] it was 0%; in [11], 3%; in [12] it was 11%. The “%Inh” value in [13] is listed as 0%.

On to `CC(=O)Nc1n[nH]c2ncc(-c3ccccc3)cc12` [SB-548492], for which the “%Inh” value in assay [1] worked out at 0%; in [2] it was 49%; in assay [3], 20%; in assay [4], 11%; in [5], 2%; in assay [6] it was 13%. In addition, the “%Inh” value in assay [7] is listed as 37%; in assay [8] it was 10%; in [9], 0%; in [10] it was 0%; in assay [11], 0%; in assay [12], 0%. For the same compound, the “%Inh” value in assay [13] is given as 0%.

In the case of `COC(=O)c1c(-c2ccccc2)c2cc(Cl)ccc2c(=O)n1Cc1ccc(S(C)(=O)=O)cc1`, the “%Inh” value in [1] stood at 18%; in [2], 40%; in [3], 0%; in assay [4], 18%; in [5], 0%; in [6], 0%. Besides, the “%Inh” value in assay [7] amounted to 0%; in [8] it was 0%; in [9] it was 0%; in assay [10], 17%; in [11], 0%; in assay [12] it was 9%. For the same compound, the “%Inh” value in [13] was 3%.

`Cl.O=S(=O)(c1cccc(F)c1)c1ccc(Nc2ncnc3cc(Br)sc23)cc1Cl` [GSK306886]: the “%Inh” value in assay [1] is 16%; in assay [2], 0%; in assay [3] it was 0%; in [4], 0%; in [5], 0%; in assay [6], 18%. Also, the “%Inh” value in assay [7] is on record as 0%; in [8] it was 0%; in assay [9] it was 7%; in [10], 11%; in assay [11], 22%; in assay [12], 0%. In assay [13], the “%Inh” value came to 3%.

For the compound `Nc1nc(-c2cccnc2)c(-c2ccnc3ccccc23)s1` [GW684083], the “%Inh” value turned out to be 57% in assay [1]; 0% in assay [2]; 0% in [3]; 12% in assay [4]; 10% in assay [5]; 32% in [6]. The “%Inh” value in assay [7] is recorded as 0%; in [8], 0%; in assay [9], 12%; in assay [10], 24%; in assay [11], 45%; in assay [12], 0%. For the same compound, the “%Inh” value in assay [13] is 1%.

For the compound `CCc1nc(-c2cccc(C)c2)c(-c2ccnc(NC(=O)c3ccccc3)c2)s1`, the “%Inh” value in [1] amounted to 2%; in [2], 24%; in [3], 0%; in [4] it was 27%; in assay [5] it was 12%; in assay [6] it was 0%. In addition, the “%Inh” value turned out to be 0% in assay [7]; 0% in assay [8]; 0% in assay [9]; 17% in [10]; 20% in assay [11]; 0% in assay [12]. Moreover, the “%Inh” value in assay [13] is reported as 13%.

For the compound `Cl.Cl.c1ccc(-c2cc3ccncc3cc2OC2CCNCC2)cc1` [GSK1122999], the “%Inh” value in [1] amounted to 27%; in [2], 0%; in assay [3] it was 0%; in [4], 8%; in [5], 0%; in assay [6] it was 22%. Moreover, the “%Inh” value in assay [7] was 0%; in [8], 0%; in [9], 0%; in assay [10] it was 22%; in [11] it was 42%; in assay [12] it was 0%. Besides, in assay [13], the “%Inh” value is reported as 0%.

For `CCC(CC)(CC)n1cnc2c(N)ncnc21` [SKF-97620], the “%Inh” value is on record as 0% in [1]; 27% in assay [2]; 6% in [3]; 1% in assay [4]; 10% in [5]; 0% in [6]. In addition, the “%Inh” value was 0% in assay [7]; 0% in assay [8]; 0% in assay [9]; 0% in assay [10]; 9% in assay [11]; 11% in assay [12]. Further, the “%Inh” value in assay [13] was 0%.

The values above are taken from publication PMC5540273 (PLoS ONE, 2017).
